High-throughput results from PubChem.
Gal4-VP16 FLuc: counter-screen for ROR gamma inhibitors: Gal4-VP16 reporter. 3.5% of 310,000 active. Drosophila S2 Gal4-VP16 UAS-luciferase, luminescence, 20 h. Potency, µM (doses to about 53.6 µM), inactives show top-dose activity, negative = inhibition, actives largely listed as inhibitors;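 also: Gal4-VP16 expression switched on by copper sulfate through the metallothionein promoter; potency is read from the fitted curve at half-maximal effect; nearly all actives have a fitted effect of over 50% in size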
RORgamma inh: ROR gamma (mouse) transcription inhibition; P51450; Drosophila S2 Gal4-RORgamma UAS-luciferase reporter, 20 h; Potency, µM (series often up to 53.6 µM), for the others: at the highest dose activity change, negative = inhibition, actives largely listed as inhibitors; 5.4% of 310,000 active; AID 2551; also: potency is read from the fitted curve at half-maximal effect; nearly all actives have a fitted effect of over 60% in size
Target sequence (P51450 whole entry, looked up, the tested form may be a part): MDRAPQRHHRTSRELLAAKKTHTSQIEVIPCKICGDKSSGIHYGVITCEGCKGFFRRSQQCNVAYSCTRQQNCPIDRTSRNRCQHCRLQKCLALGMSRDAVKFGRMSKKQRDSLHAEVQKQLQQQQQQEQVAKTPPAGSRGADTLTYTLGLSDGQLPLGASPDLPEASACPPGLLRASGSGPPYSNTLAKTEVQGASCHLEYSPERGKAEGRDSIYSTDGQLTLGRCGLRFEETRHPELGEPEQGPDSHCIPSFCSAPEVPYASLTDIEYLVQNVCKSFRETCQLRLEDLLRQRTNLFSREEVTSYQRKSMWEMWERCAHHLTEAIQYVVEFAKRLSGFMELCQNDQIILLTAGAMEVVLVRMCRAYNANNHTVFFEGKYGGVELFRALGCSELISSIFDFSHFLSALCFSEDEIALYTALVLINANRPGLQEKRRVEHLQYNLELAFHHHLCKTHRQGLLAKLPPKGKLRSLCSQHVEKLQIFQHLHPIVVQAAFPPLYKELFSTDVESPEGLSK
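In this cell-based reporter format, copper sulfate (700 uM final) drives Gal4–ROR gamma fusion expression from a metallothionein promoter in Drosophila Schneider cells; compounds preincubated 1 hr, reporter read after 20 hr at ambient temperature.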
DT40 TDP1 CPT: DT40-hTDP1 cell growth loss with CPT | chicken DT40 Tdp1-/-;hTDP1 cells + 20 nM CPT, ATP luminescence, 48 h | Potency, µM (titrated, usually from 46.2 µM), without a hit: top-dose activity change, negative = growth inhibition, most hits filed as inhibitors | 12% of 420,000 active; also: potency is read from the fitted curve at half-maximal effect; nearly all actives have a fitted effect of over 55% in size
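Chicken DT40 Tdp1-/- cells stably complemented with human TDP1 were seeded at 400 cells/well in medium containing 20 nM camptothecin, exposed to pin-transferred compounds, and grown at 37 °C for at least 48 hr. Viability was read as ATP luminescence.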
ELG1 repair inh: ELG1-dependent DNA repair inhibition | HEK293T ELG1-luciferase reporter, luminescence, 16 h; DNA damage induced by 5-fluorouridine | Potency, µM (series often up to 46.1 µM), inactives show top-dose activity change, negative = inhibition, hits mostly inhibitors | 2.3% of 330,000 active | AID 504467; also: potency is read from the fitted curve at half-maximal effect; nearly all actives have a fitted effect of over 55% in size
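DMSO vehicle served as the neutral condition. Each well held 2,000 cells given 5-fluorouridine plus compound; after 16 hr at 37 °C/5% CO2, ONE-Glo was added and luciferase measured 30 min later.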
IL1B secr inh: inhibitors of inflammasome signaling (IL-1 beta secretion) | AID 743279 | 4.7% of 360,000 active | activity change, % at 57.5 µM | THP-1 LPS/ATP IL-1B secretion, AlphaLISA, 16 h; stronger effect = lower value; in the data active = activity change below about -50%; inconclusive = mostly about -30% to -49%
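Secreted IL-1B measured by AlphaLISA bead assay after 16 h compound exposure of THP-1 cells; compounds (final up to 57.5 uM) added 1 h before LPS (250 ng/mL) and ATP (1.25 mM) stimulation; lower signal means less secretion.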
DT40 TDP1 no CPT: qHTS for Inhibitors of human tyrosyl-DNA phosphodiesterase 1 (TDP1): qHTS in cells in absence of CPT | DT40 Tdp1-/- hTDP1 cells, no CPT, ATP luminescence, 48 h | AID 686978, 2013 | 15% of 420,000 active | Potency, µM (highest dose often 46.2 µM), inactives show top-dose activity change, negative = growth inhibition, usual class: inhibitors; also: potency is read from the fitted curve at half-maximal effect; nearly all actives have a fitted effect of over 55% in size
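Growth of hTDP1-complemented DT40 Tdp1-knockout cells is measured by ATP luminescence after at least 48 hr compound exposure at 37 °C, with DMSO substituting for the 20 nM CPT used in the parallel screen.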
The depositor's hits bear a star; ? = inconclusive; · = no result shown; [ ] = remark or other dose. An excerpt weighted towards active compounds, which were near 21% of everything screened. Unless noted, calls follow the shape of the dose curve; as a rule, active = well fitted curve in the direction sought with a large enough effect; inconclusive = small, poorly fitted or top-dose-only effect, or another doubt; inactive = no such curve, though single readings can be large; an effect the other way counts as inactive or inconclusive. % is scaled to controls: 0 for no effect and ±100 for the full control effect.

SMILES	Gal4-VP16 FLuc	RORgamma inh	DT40 TDP1 CPT	ELG1 repair inh	IL1B secr inh	DT40 TDP1 no CPT
Cc1nc2sccn2c1CN1CCOc2ccc(CN3CCN(c4ccc(F)cc4)CC3)cc2C1	·	·	2.9µM*	·	·	2.6µM*
Cc1noc(C)c1-c1ccc2ncnc(NCc3ccc(Br)cc3)c2c1	11µM*	11µM*	·	·	·	·
Cc1cccc(N2CCN(C(=S)Nc3ccc4nc(N5CCN(C)CC5)cc(C)c4c3)CC2)c1C	4.5µM*	4.5µM*	1.3µM*	14%	4	1µM*
CC(C)(C)n1nc2c(c1NC(=O)c1ccc([N+](=O)[O-])cc1)CS(=O)(=O)C2	?	0%	-9%	7%	-5	24%
CCSc1nnc2c(n1)OC(c1cc(OC)c(OC)c(OC)c1)Nc1ccccc1-2 (stereo not drawn)	·	·	-1%	·	·	-14%
CC(C)(C)NCC(=Cc1ccccc1)C(=O)c1ccccc1	·	·	2.1µM*	·	-102*	2.1µM*
Cc1ccc2nc(N3C(=O)C(O)=C(C(=O)c4ccc(C)o4)C3c3ccco3)sc2c1 (stereo not drawn)	·	·	-4%	?	20	1%
Nc1c(-c2nc(-c3cccs3)no2)nnn1-c1cccc(Cl)c1	·	·	12%	·	·	1%
Cc1cccc(C(=O)N[C@H](C(=O)Nc2nc3ccccc3[nH]2)C(C)C)c1	?	?	3.3µM*	?	91	3.7µM*
CCCCN(C(=O)CC1CCCCC1)c1c(N)n(CCCC)c(=O)[nH]c1=O	·	·	-21%	·	17	?
CCC(C)NC(=O)c1ccc2c(c1)nc1n2CCCCC1 (stereo not drawn)	·	·	-8%	·	·	1%
C[C@H](NC(=O)c1nc[nH]c1C(=O)N[C@@H](C)C(=O)OC(C)(C)C)C(=O)OCc1ccccc1	?	?	-13%	23%	27	-16%
COc1cc(C(=S)N2CCOCC2)cc(OC)c1OC(=O)c1ccccc1Cl	·	·	-11%	·	27	?
C=CCNc1nnc(SCC(=O)N2CCC(C(N)=O)CC2)s1	·	·	-1%	26%	2	7%
Cn1c(=O)c2cc(NC(=S)NCc3ccccc3F)ccc2n1Cc1cccc(C(F)(F)F)c1	·	·	21µM*	·	-1	?
CC1CCc2c(sc3[nH]c(=S)n(C)c(=O)c23)C1 (stereo not drawn)	0.89µM*	0.56µM*	-26%	?	53	?
COc1ccc(S(=O)(=O)N(CC(=O)NC2CC2)Cc2ccccc2)cc1	5%	35%	4%	5%	-5	-6%
CC(C)CC(NC(=O)OC(C)(C)C)c1cn([C@@H](CCCCNC(=O)OC(C)(C)C)C(=O)N2CCN(C(=O)OC(C)(C)C)CC2)nn1 (stereo partly drawn)	0%	12%	5.8µM*	-23%	-28	3.7µM*
Cc1cccc(NC(=S)N2CCN(c3ccccc3)CC2)c1	?	10µM*	3%	6%	-16	-12%
Cc1cccc(CNC(=O)C2CCC(=O)N(CC3CCCCC3)C2)c1 (stereo not drawn)	·	·	?	·	6	?
CN1C(=O)Cc2cc(S(=O)(=O)Nc3ccc(Cl)cc3)ccc21	-17%	?	-14%	18%	-9	-24%
O=C1c2ccc(Oc3cccc([N+](=O)[O-])c3)cc2C(=O)N1c1ccccn1	-9%	-3%	?	-13%	2	?
N[C@@H](C(=O)O)c1cc(O)ccc1Cl	1%	1%	2.4µM*	·	·	1.2µM*
Cc1ccc(C(=O)COC(=O)c2cc(-c3ccc(Cl)cc3)nc3ccccc23)cc1	·	·	10µM*	·	·	21µM*
CC1=C(C(=O)N2CCOCC2)CC(CC(=O)NC2CC2)C(=O)N1Cc1ccc(F)cc1 (stereo not drawn)	·	·	5%	·	32	0%
SMILES	Gal4-VP16 FLuc	RORgamma inh	DT40 TDP1 CPT	ELG1 repair inh	IL1B secr inh	DT40 TDP1 no CPT
CC(C)(C)C(=O)/C(=C/c1ccncc1)n1cncn1	2.8µM*	1µM*	3.3µM*	?	-98*	1.6µM*
Cc1ccc(OC(C)C(=O)N2CCN(c3ccccn3)CC2)cc1 (stereo not drawn)	·	·	7%	·	11	-21%
COc1cc(OC)c(OC)cc1CNc1sc2c(c1C(=O)Nc1ccccc1OC)CCC2	·	·	21µM*	·	·	21µM*
O=C(CSc1ccc(-c2ccncc2)nn1)c1ccc(Cl)cc1	-12%[10 µM]	16%	-23%	1%	2	-19%
CCCc1nnc(NC(=O)OCC)s1	1%	2%	-5%	6%	41	8%
COc1ccc(C(=O)Nc2ccc(C)cn2)cc1S(=O)(=O)N1CCCc2ccccc21	·	·	?	?	-6	?
CCOC(=O)N1CCN(C(=O)CSc2nnc(-c3cc(OC)cc(OC)c3)o2)CC1	5%	-21%	-7%	?	-8	?
NC(=O)c1c(NC(=S)Nc2ccc(F)cc2)sc2c1CCCC2	-87%	10µM*	2%	7%	-9	-27%
O=C(CSc1cccc2cccnc12)N1CCCC1	·	5%[0.365 µM]	4.1µM*	?	-116*	5.2µM*
COc1cc(NC(=O)C/C(C)=N/NC(=O)c2ccccn2)c(OC)cc1Cl	16%	-26%	5%	30%	-59*	-4%
